FMDV Renilla = shows antiviral activity in FMDV Renilla assay. FMDV replicon cells, Renilla luciferase signal. Potency, µM (top dose mostly 57.5 µM), for inactives: at the top dose activity change, negative = inhibition, hits mostly inhibitors. 120,000 compounds, 0.32% hits; note: nearly all actives have a fitted effect of over 55% in size
FMDV antiviral = FMDV antiviral activity by firefly signal; Potency, µM (titrated, usually from 57.5 µM), for the others: at the highest dose activity change, negative = inhibition, actives largely listed as inhibitors; FMDV antiviral cell assay, firefly luciferase signal; 120,000 compounds, 0.23% hits; note: nearly all actives have a fitted effect of over 60% in size
Numbers without * were called inactive. An excerpt weighted towards active compounds, which were near 0.4% of everything screened. Calls come from the whole dose curve. % is set by controls: 0 for no effect and ±100 for the full control effect; potency is the fitted concentration of half-maximal effect.

Cc1cc(C(=O)COC(=O)c2nccnc2N)c(C)n1CCc1cccs1 was read as FMDV Renilla -2% and FMDV antiviral 191%.
Screening CCOc1ccc(CN(CC)Cc2cc(=O)n3[nH]c(-c4cccc(C)c4)cc3n2)cc1 returned FMDV Renilla -11% and FMDV antiviral -13%.
Screening Cc1cccc(C)c1NC(=O)CN(C)C(=O)CSc1ccc(F)c(F)c1 returned FMDV Renilla -5% and FMDV antiviral -4%.
Screening COCCOc1ccc(/C=C/C(=O)c2ccc(C#N)cc2)cc1OC returned FMDV Renilla 13% and FMDV antiviral 10%.
`CCN(CC)C(=S)Sc1ccc([N+](=O)[O-])cc1` gave FMDV Renilla -5% and FMDV antiviral 2µM*.
`O=C(Cn1cccc1-c1nc(-c2ccc(F)c(Br)c2)no1)NC1CCCC1` gave FMDV Renilla -10% and FMDV antiviral 25%.
O=C(Cn1c(=O)oc2cc(S(=O)(=O)N3CCCCC3)ccc21)NCc1ccc(F)cc1 was read as FMDV Renilla -15% and FMDV antiviral 15%.
For Cc1cccc(CN2CCN(C(=O)c3n[nH]c(=O)c4ccccc34)CC2)c1 the results were FMDV Renilla inconclusive and FMDV antiviral 14µM*.
Cn1c(=O)c2c(nc(NCCO)n2Cc2ccc(Cl)cc2)n(C)c1=O was read as FMDV Renilla inconclusive and FMDV antiviral 13µM*.
For Cc1ccc(-n2cnnc2SCC(=O)Nc2ccc(S(=O)(=O)N3CCCCCC3)cc2)c(C)c1 the results were FMDV Renilla 14% and FMDV antiviral 1%.
Screening Cc1cc(N2CCN(C(C(=O)O)c3c[nH]c4cc(Cl)ccc34)CC2)nc2ccccc12 (configuration not stated) returned FMDV Renilla -14% and FMDV antiviral -11%.
N#Cc1ccccc1CON=C1CCC2(CC1)OCCO2 was read as FMDV Renilla 16% and FMDV antiviral 193%.
Cc1ccc(Cl)cc1-n1ncc2c(N3CCN(Cc4ccccc4)CC3)ncnc21 was read as FMDV Renilla 35µM* and FMDV antiviral 22µM*.
Screening COc1ccccc1CCNC(=O)Cn1ccc2cc(S(=O)(=O)N3CCCCC3)ccc21 returned FMDV Renilla 28µM* and FMDV antiviral -18%.
Screening CN1CCN(c2ccc(NC(=O)c3cnc4ccccc4n3)cc2)CC1 returned FMDV Renilla -11% and FMDV antiviral 128%.
For COC(=O)c1ccc(Oc2c(C)oc3cc(OCc4ccc(F)cc4)ccc3c2=O)cc1 the results were FMDV Renilla -4% and FMDV antiviral 4%.
For Cc1cc(C)cc(OCCNC(=O)Cn2nc(C)c3ccccc3c2=O)c1 the results were FMDV Renilla -6% and FMDV antiviral -1%.
O=[N+]([O-])c1ccc(/C=C/c2ccccc2)cc1 was read as FMDV Renilla 8% and FMDV antiviral 31%.
For NCC1CCN(Cc2ccco2)C1 (configuration not stated) the results were FMDV Renilla 9% and FMDV antiviral 16%.
O=C(Nc1cccc(Cl)c1)c1nc2ccccc2nc1N1CCOCC1 was read as FMDV Renilla -5% and FMDV antiviral -14%.
CCCCN(CC)C(=O)C1CCCN(c2ncnc3onc(C)c23)C1 (configuration not stated) was read as FMDV Renilla inconclusive and FMDV antiviral -28%.
Screening O=C(Nc1ccccc1C(F)(F)F)c1cc2ccccn2n1 returned FMDV Renilla 25% and FMDV antiviral 145%.
Screening COc1ccc(-c2c(C)oc3cc(OCCN4CCCCC4)ccc3c2=O)cc1 returned FMDV Renilla -12% and FMDV antiviral -5%.
Screening Cc1nc2cc(-c3ccccc3)nn2c(C)c1CCC(=O)NCCc1ccccc1 returned FMDV Renilla 6% and FMDV antiviral inconclusive.
For Cc1ccc(NC(=O)Cc2coc3ccc(C(C)C)cc23)cc1Cl the results were FMDV Renilla -19% and FMDV antiviral inconclusive.
Cc1ccccc1OCC(O)CN1CCN(c2nccs2)CC1 (configuration not stated) was read as FMDV Renilla -12% and FMDV antiviral -5%.
For CC(C)C(=O)NCCSCc1cccs1 the results were FMDV Renilla 12% and FMDV antiviral 22%.
For COc1ccc(NS(=O)(=O)c2cccc(C(=O)N3c4ccccc4CC3C)c2)cc1 (configuration not stated) the results were FMDV Renilla 98% and FMDV antiviral inconclusive.
`CCc1nc(NCc2ccncc2)c(C#N)c2c1CCCC2` gave FMDV Renilla inconclusive and FMDV antiviral 7.1µM*.
For COc1ccc2[nH]c(C)c(CCNCc3ccc(C(F)(F)F)cc3)c2c1 the results were FMDV Renilla 4.5µM* and FMDV antiviral inconclusive.
CCCCCCc1ccc(C(=O)Oc2ccc(Cl)cc2)cc1 was read as FMDV Renilla -7% and FMDV antiviral -7%.
`CCCCOC(=O)c1cccc(NC(=O)c2cc3ccccc3o2)c1` gave FMDV Renilla -13% and FMDV antiviral 8.9µM*.
C=C(C)COc1ccc2c(=O)c(Oc3ccc(OC)cc3)c(C)oc2c1 was read as FMDV Renilla 22% and FMDV antiviral 46%.
Screening COc1ccccc1-c1c(C)nn2c(SCC(=O)NCc3cccnc3)cc(C)nc12 returned FMDV Renilla -3% and FMDV antiviral -6%.
Screening CCc1ccc(-c2nc3cc(NC(=O)c4ccc(C)c(C)c4)ccc3o2)cc1 returned FMDV Renilla 2% and FMDV antiviral 29%.
Screening O=C(CCCCn1c(=O)[nH]c2ccsc2c1=O)N1CCN(c2cccc(C(F)(F)F)c2)CC1 returned FMDV Renilla 9% and FMDV antiviral inconclusive.
`O=C1CC(c2ccccc2O)Cc2nc(N3CCN(c4cccc(C(F)(F)F)c4)CC3)ncc21` (configuration not stated) gave FMDV Renilla 4µM* and FMDV antiviral 8.9µM*.
Screening COc1ccc(C)cc1NS(=O)(=O)c1ccc(-c2cnc(C3CC3)o2)cc1 returned FMDV Renilla 16µM* and FMDV antiviral 14µM*.
Screening Cc1oc(-c2nc(C#N)c(NCc3ccccc3)o2)cc1S(=O)(=O)N1CCOCC1 returned FMDV Renilla 4% and FMDV antiviral -13%.
Screening CC(C)(C)c1ccc2c(c1)OCCOCCOCCOCCO2 returned FMDV Renilla -24% and FMDV antiviral -11%.
`O=C(Nc1ccc(Oc2ccccc2)cc1)c1cccc(CN2CCCC2=O)c1` gave FMDV Renilla 7.9µM* and FMDV antiviral inconclusive.
`N#Cc1c(NC(=O)CSc2nccn2Cc2ccccc2)sc2c1CCC2` gave FMDV Renilla 20% and FMDV antiviral 94%.
NC(N)=N/N=C/c1cccc([N+](=O)[O-])c1 was read as FMDV Renilla 8% and FMDV antiviral 25%.
Screening COc1ccc(CNC(=O)c2nc(-c3ccccc3)oc2C)cc1OC returned FMDV Renilla 18µM* and FMDV antiviral inconclusive.
Screening CCN1CCN(CCOc2ccc3c(=O)c(-c4ccc(Cl)cc4)coc3c2)CC1 returned FMDV Renilla 18µM* and FMDV antiviral -9%.
Screening Cc1cccc(-c2nnc(SCC(=O)N3CCCCC3)o2)c1 returned FMDV Renilla 9% and FMDV antiviral 131%.
Cc1ccc(NC(=O)CCn2c(=O)oc3cc(S(=O)(=O)N4CCCC4)ccc32)cc1C(F)(F)F was read as FMDV Renilla -2% and FMDV antiviral 2%.
Cc1[nH]c(SCC(=O)Nc2cccc(S(=O)(=O)N3CCCC3)c2)nc1Cc1ccccc1 was read as FMDV Renilla -16% and FMDV antiviral 14µM*.
